Each structure is given as a SMILES string. This is part of a sample that, as a whole, favours compounds with a hit. Of some 83,000 tested, about 20% had one in any assay.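 The test compound was applied at a single concentration to cells in 96-well plates for 48 hours, and percent growth was recorded.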 Unmarked numbers belong to inactive results. Activity calls are given as the source filed them.

Growth data for 40 compounds are collected here from PubChem BioAssay (NCI).

The test system of this assay is NCI-H522 lung. Kind of assay: NCI-60 one-dose screen, 48 h (100 = growth as untreated, 0 = no growth, -100 = all killed). To be noted: 10 µM unless noted. As to the method:
Growth inhibition of the NCI-H522 human Non-Small Cell Lung tumor cell line is measured as a screen for anti-cancer activity. Cells are grown in 96 well plates and exposed to the test compound for 48 hours. Compounds are tested at a single concentration, which is 10^-5 M for most compounds. The reported endpoint is percent growth (GI% or GIPRCNT), where numbers from 0 - 100% represent growth inhibition, and numbers from -100% - 0 represent cell death. For example, a value of 40 represents 60% growth inhibition. A value of 0 means no net growth occurred over the course of the experiment. A value of -40 indicates 40% of cells at the beginning of the experiment died by the end of the experiment. A value of -100 means all cells are dead at the end of the experiment.
NCI-60 Human Tumor Cell Lines Screen was performed using the standard one-dose NCI protocol, which is described in more detail at https://dtp.cancer.gov/discovery_development/nci-60/default.htm.
Compounds with GIPRCNT values below 10 were considered active. Activity score was based on GIPRCNT using the following formula: […]
Score is 0 for GIPRCNT values of 100 or above, 50 for GIPRCNT values of 0, and 100 for GIPRCNT values of -100.
Regarding `Oc1c(Cl)cc(Cl)c2ccc(Cn3cc(-c4cccc(C(F)(F)F)c4)nn3)nc12`, the growth is -3.26% (active). To `N/C(=N\c1nc2ccccc2s1)NC(=NC1CCCCC1)NC1CCCCC1` belongs 14%; to `O=C(/C=C/c1cccc(Cl)c1)c1cccc(OCCCCOc2cccc(C(=O)/C=C/c3cccc(Cl)c3)c2)c1`, 88.7%. To `C#CC#CC#CC#CC#CC#CC#CC#CC[C@H]1OC[C@H](COC(=O)O[C@@H](C(=O)O[C@H]2C[C@@]3(O)[C@@H](OC(=O)c4ccccc4)[C@@H]4[C@]5(OC(C)=O)CO[C@@H]5C[C@H](O)[C@@]4(C)C(=O)[C@H](OC(C)=O)C(=C2C)C3(C)C)[C@@H](NC(=O)c2ccccc2)c2ccccc2)O1` belongs 63.5%; to `COc1ccc2[nH]cc(-c3nc(-c4cn(C)c5ccncc45)cs3)c2c1`, 65.4%. To `CCOC(=O)C1=C(C)N=C2SC=C(c3ccccc3)N2[C@H]1c1cn[nH]c1-c1ccc(Cl)cc1` belongs -56.8% (active); to `C=C1C(=O)O[C@H]2[C@H]1CC/C(COC(=O)/C=C\C(=O)NCc1ccc(Cn3c(=O)sn(-c4ccccc4)c3=O)cc1)=C\CC[C@@]1(C)O[C@@H]21`, -5.66% (active). Regarding `c1ccc(CNc2ccc3nc(CCC4CCCCC4)[nH]c3c2)cc1`, the growth is 58.3%.

For the compound `O=C(CCCCCCN1CC(=O)N2[C@@H](C3CCCCC3)c3[nH]c4ccccc4c3C[C@H]2C1=O)NO`, the growth is 39.9%. Take `C=CCOC(=O)C1=C(C)NC(=O)NC1c1c(Cl)n(C)c2ccccc12` (stereo not given): the growth is 93.3%. As to `Cc1ccc(C)c2c1C(O)(C#Cc1ccccc1)c1ccccc1C2(O)C#Cc1ccccc1` (stereo not given), the growth was 57.2%. The figure for `Cc1ccc(/C=C2\CN(C(=O)C(Cl)Cl)C/C(=C\c3ccc(C)cc3)C2=O)cc1` is -37.3% (active); for `CC1=CCC[C@@H]2C1(C)CC[C@H](C)[C@@]2(C)CC1=CC(=O)C(SC(C)(C)C)=CC1=O` (stereo not given in full) it is 62.9%. The figure for `COc1cc2c(/C=C3\C(=O)Nc4ccccc43)c(C(=O)O)[nH]c2cc1C` is 93.5%; for `COc1ccc2nc3ccccc3c(NCc3ccccc3)c2c1` it is 34.6%; for `Cc1c(Cl)cccc1C(=O)Nc1nc2c(s1)CN(C(=O)Nc1cccc(C(F)(F)F)c1)CC2` it is 15.1%. The figure for `CC(C)(C)C(=O)/C=C/c1ccc([N+](=O)[O-])cc1` is 40%; for `COc1cc(/C=C/c2cc(/C=C/c3ccc(O)c(OC)c3)n(C(=O)Nc3ccc(F)cc3)n2)ccc1O` it is -6.04% (active). As for `CN1C(=O)/C(=C/c2ccc(C(=O)Nc3ncc(Cc4ccc(F)cc4)s3)cc2)SC1=S`, the growth was 39%. With `CC(O)c1ncc(/C=C2\SC(=S)N(Cc3ccccc3)C2=O)s1` (stereo not given), the growth is 5.34% (active). The figure for `COc1ccc(-c2nnc(SCC(=O)Nc3ccc(/C(C)=N\O)cc3)n2-c2ccccc2)cc1OC` is 35.3%. As for `CCN1C(=O)N(CC)C2C1NN=c1s/c(=C3\C(=O)N(CCc4ccccc4)c4ccccc43)c(=O)n12` (stereo not given), the growth is -5.28% (active).

Turning to `COc1cc(C(=O)/C=C/c2ccc(N3CCN(C)CC3)cc2)cc(OC)c1OC`, the growth is 77.7%.

On to `CCN(CC)CCCC(C)Nc1ccc2cc(OC)ccc2n1` (stereo not given), for which the growth is 99.1%.

For the compound `CCCCn1sc(=O)n(Cc2ccc(CNC(=O)OCc3ccc4c(Br)cc(Br)c(O)c4n3)cc2)c1=O`, the growth was -7.12% (active).

Take `O=C1C(Cl)=C(NCCN2CCOCC2)C(=O)c2ncccc21`: the growth is -74% (active).

With `CC(C)(CO)N(CCO)CCO`, the growth is 95.9%. On to `CC[C@H](Nc1nc(N)nc(C)c1C#N)c1nc2cccc(NCCCCCC(=O)NO)c2c(=O)n1-c1ccccc1`, for which the growth was 53.2%. To `CCCCCCCCn1ccc2cc(NC(=O)Cn3cc(CN4CCN(CC)CC4)nn3)ccc21` belongs 86.9%; to `Brc1ccc(-c2cnc3nonc3n2)cc1`, 66%. The figure for `Cn1cc(-c2nonc2-c2c[nH]c3ccc(F)cc23)c2cc(Br)ccc21` is 14.8%. To `Cn1cc(-c2csc(-c3cn(C(=O)OC(C)(C)C)c4ccccc34)n2)c2ccnc(Cl)c21` belongs 50%.

Regarding `COc1cc2cc(NCc3ccc(OC(F)F)cc3)nc(C)c2cc1OC`, the growth was 45.3%.

As to `C=NNc1ccccc1`, the growth is 73.7%.

In the case of `COc1ccc(NC(=O)c2sc3nc4c(cc3c2N)CCCC4)cc1`, the growth was -20.7% (active). For the compound `C=CCN=C(N)SCCCCCCSC(N)=NCC=C`, the growth is 64.4%. To `CCNCc1ccc(O)c2ncccc12` belongs 8.59% (active); to `CCN(CC)c1ccc(/C=N/NC(=O)c2ccc(Nc3ccnc(C(F)(F)F)c3)cc2)c(O)c1`, 49.7%. The figure for `Clc1nccc2c(-c3csc(-c4c[nH]c5ccccc45)n3)c[nH]c12` is 18.5%. Consider `O=C(N=Nc1c(O)[nH]c2ccccc12)Nc1ccc(Cl)cc1`, for which the growth was 89.8%.
